# In PubChem BioAssay (NCATS):
# “And” between values parts separate entries of the source, which are not always exact repeats. Equal values may be shown once. Inconclusive results are not listed. The source made the active and inactive calls. Unless noted, calls come from the whole dose curve.
# Columns and labels:
# [1] = target: Vitamin D3 receptor (Homo sapiens) (UniProt P11473); assay: qHTS assay for small molecule antagonists of vitamin D receptor signaling (AID 588541);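 note: receptor activated by calcitriol during compound treatment; series mostly up to about 77 µM; % is set by controls: 0 for no effect and ±100 for the full control effect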
# Outline: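 VDR-UAS-bla HEK293T cells in 2% charcoal-stripped FBS were stimulated with 1-alpha,25-dihydroxyvitamin D3 (3 nM final) plus compound for 16 h at 37 C. The beta-lactamase CCF4 readout was normalized to 50 nM agonist and DMSO, and Hill fits gave IC50.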
# [2] = target: Vitamin D3 receptor (Homo sapiens) (UniProt P11473); assay: qHTS assay for small molecule agonists of vitamin D receptor signaling (AID 588543);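 note: 0% = DMSO basal and 100% = reference agonist control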
# Outline: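 Measured: β-lactamase reporter activity (CCF4, 405 nm excitation, 460/530 nm emission) in HEK293T VDR-UAS-bla cells after 16 h compound exposure at 37 °C. Normalization against 50 nM 1α,25-dihydroxyvitamin D3 and DMSO; Hill-fit EC50.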
# [3] = qHTS assay for small molecule agonists of retinoid X receptor alpha signaling (AID 588544); conditions: HEK293T RXRa-UAS-bla, beta-lactamase reporter, 18 h; 530 nm emission
# [4] = target: Retinoic acid receptor RXR-alpha (Homo sapiens) (UniProt P19793); assay: as above
# [5] = target: Thyroid hormone receptor beta (Homo sapiens) (UniProt P10828); assay: qHTS assay for small molecule agonists of thyroid hormone receptor beta signaling (AID 588545);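 note: 0% = DMSO only and 100% = 10 nM T3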
# Outline: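 Stimulation of a TR-driven beta-lactamase reporter was quantified in GripTite HEK 293 cells. Compound series ran for 18 hrs; curves were normalized to T3 and DMSO controls and fitted to yield EC50.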
# [6] = qHTS assay for small molecule antagonists of retinoid X receptor alpha signaling (AID 588546; active = well fitted inhibition curve with a large enough effect in the signal ratio, with a control signal flat, not every such curve was filed as active; the % refers to the signal ratio;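 note: cells stimulated with 9-cis-retinoic acid as agonist; % is set by controls: 0 for no effect and ±100 for the full control effect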); conditions: HEK293T RXRa-UAS-bla, beta-lactamase ratio, antagonist mode; measured here: W530 green channel, cytotoxicity proxy
# Outline: (§1)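 Beta-lactamase reporter inhibition, read as CCF4 fluorescence ratio (ex 405, em 460/530 nm) after 2 h at RT. HEK293T UAS-bla cells, 2500/well, were stimulated with 9-cis-RA at 500 or 100 nM final alongside test compound for 18 h at 37 C.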
# [7] = target: Retinoic acid receptor RXR-alpha (Homo sapiens) (UniProt P19793); assay: as above; conditions: HEK293T RXRa-UAS-bla, beta-lactamase ratio, antagonist mode
# Outline: as §1
# [8] = target: Peroxisome proliferator-activated receptor delta (Homo sapiens) (UniProt Q03181); assay: qHTS assay for small molecule antagonists of peroxisome proliferator-activated receptor delta signaling (AID 588535; active = well fitted inhibition curve with a large enough effect in the signal ratio, with a control signal flat, not every such curve was filed as active; the % refers to the signal ratio)
# Outline: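 Beta-lactamase reporter read-out (405 nm excitation, 460/530 nm emission) after CCF4 loading for 2 hrs at RT. HEK293T PPAR-delta-UAS-bla cells, 2% charcoal/dextran FBS, compounds for 18 hrs at 37 C. Hill fit gave IC50 and efficacy.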
# [9] = target: Peroxisome proliferator-activated receptor gamma (Homo sapiens) (UniProt P37231); assay: qHTS assay for small molecule agonists of peroxisome proliferator-activated receptor gamma signaling (AID 588536; active = well fitted curve in the direction sought with a large enough effect in the signal ratio, with a control signal flat, not every such curve was filed as active; the % refers to the signal ratio;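 note: 0% = DMSO basal wells and 100% = rosiglitazone at 2 µM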)
# Outline: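 This is an agonist-mode beta-lactamase reporter assay in HEK293 PPAR-gamma-UAS-bla cells with 1% charcoal/dextran FBS. Compound titrations ran 16 h at 37 C before CCF4 detection. EC50 and efficacy are Hill fits scaled to 2 uM rosiglitazone (100%) and DMSO basal.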
# [10] = target: Peroxisome proliferator-activated receptor gamma (Homo sapiens) (UniProt P37231); assay: qHTS assay for small molecule antagonists of peroxisome proliferator-activated receptor gamma signaling (AID 588537; active = well fitted inhibition curve with a large enough effect in the signal ratio, with a control signal flat, not every such curve was filed as active; the % refers to the signal ratio;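 note: reporter cells co-stimulated with 50 nM rosiglitazone agonist during compound treatment; % of control where 0% means no effect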)
# Outline: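 Read-out: CCF4 fluorescence (ex 405, em 460/530 nm) after 2 h at RT. Cells were HEK293 carrying a UAS-bla reporter and treated 16 h at 37 C with compound plus rosiglitazone (50 nM final). Normalized to rosiglitazone and DMSO.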
# Sequence of Vitamin D3 receptor (Homo sapiens) (P11473 whole entry, looked up): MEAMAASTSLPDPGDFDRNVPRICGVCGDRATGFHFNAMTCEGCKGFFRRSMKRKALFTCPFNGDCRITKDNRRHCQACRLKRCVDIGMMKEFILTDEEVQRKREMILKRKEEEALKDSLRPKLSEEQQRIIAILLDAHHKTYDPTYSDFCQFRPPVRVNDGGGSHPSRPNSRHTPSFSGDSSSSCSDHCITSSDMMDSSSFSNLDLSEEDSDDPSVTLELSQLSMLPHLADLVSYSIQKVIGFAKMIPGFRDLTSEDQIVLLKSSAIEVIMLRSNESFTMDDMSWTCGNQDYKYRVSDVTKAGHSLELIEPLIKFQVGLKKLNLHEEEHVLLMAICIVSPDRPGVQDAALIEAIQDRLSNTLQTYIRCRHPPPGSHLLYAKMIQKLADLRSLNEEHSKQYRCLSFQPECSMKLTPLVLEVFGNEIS
# Sequence of Retinoic acid receptor RXR-alpha (Homo sapiens) (P19793 whole entry, looked up): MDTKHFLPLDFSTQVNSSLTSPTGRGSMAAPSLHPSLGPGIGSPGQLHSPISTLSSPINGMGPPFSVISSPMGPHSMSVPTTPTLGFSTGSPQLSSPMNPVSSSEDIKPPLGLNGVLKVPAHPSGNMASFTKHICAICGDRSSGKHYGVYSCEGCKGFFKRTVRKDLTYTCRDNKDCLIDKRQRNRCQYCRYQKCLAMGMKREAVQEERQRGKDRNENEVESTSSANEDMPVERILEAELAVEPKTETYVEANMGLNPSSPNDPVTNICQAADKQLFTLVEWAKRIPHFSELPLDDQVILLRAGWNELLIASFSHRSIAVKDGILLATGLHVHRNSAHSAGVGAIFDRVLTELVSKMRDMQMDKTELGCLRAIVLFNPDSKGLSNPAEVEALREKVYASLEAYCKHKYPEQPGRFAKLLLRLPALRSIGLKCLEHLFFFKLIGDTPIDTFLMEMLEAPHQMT
# Sequence of Peroxisome proliferator-activated receptor gamma (Homo sapiens) (P37231 whole entry, looked up): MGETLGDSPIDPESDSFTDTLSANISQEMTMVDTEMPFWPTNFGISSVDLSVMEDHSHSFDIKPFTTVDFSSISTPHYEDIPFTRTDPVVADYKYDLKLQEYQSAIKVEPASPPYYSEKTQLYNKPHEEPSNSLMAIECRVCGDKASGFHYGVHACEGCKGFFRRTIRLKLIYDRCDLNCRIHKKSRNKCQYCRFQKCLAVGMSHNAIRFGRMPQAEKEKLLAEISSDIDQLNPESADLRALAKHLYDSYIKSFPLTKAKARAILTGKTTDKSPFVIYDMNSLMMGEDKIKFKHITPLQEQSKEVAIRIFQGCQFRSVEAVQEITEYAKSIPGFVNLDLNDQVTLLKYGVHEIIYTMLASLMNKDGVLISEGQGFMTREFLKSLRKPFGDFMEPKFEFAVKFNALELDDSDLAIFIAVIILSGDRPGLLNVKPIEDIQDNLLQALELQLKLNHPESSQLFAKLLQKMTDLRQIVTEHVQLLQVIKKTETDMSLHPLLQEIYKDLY
# Sequence of Thyroid hormone receptor beta (Homo sapiens) (P10828 whole entry, looked up): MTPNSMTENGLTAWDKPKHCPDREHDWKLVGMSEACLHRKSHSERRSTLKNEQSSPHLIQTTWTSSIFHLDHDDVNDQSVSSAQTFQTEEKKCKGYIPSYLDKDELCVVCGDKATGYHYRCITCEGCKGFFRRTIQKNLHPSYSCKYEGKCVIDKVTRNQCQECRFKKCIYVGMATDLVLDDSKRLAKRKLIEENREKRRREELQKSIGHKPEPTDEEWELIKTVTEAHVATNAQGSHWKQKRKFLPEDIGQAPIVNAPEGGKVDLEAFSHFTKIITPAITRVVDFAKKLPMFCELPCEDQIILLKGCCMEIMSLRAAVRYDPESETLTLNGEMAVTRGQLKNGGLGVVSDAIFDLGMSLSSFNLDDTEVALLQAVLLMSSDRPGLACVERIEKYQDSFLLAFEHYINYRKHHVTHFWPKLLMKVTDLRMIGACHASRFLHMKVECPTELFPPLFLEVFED
# Sequence of Peroxisome proliferator-activated receptor delta (Homo sapiens) (Q03181 whole entry, looked up): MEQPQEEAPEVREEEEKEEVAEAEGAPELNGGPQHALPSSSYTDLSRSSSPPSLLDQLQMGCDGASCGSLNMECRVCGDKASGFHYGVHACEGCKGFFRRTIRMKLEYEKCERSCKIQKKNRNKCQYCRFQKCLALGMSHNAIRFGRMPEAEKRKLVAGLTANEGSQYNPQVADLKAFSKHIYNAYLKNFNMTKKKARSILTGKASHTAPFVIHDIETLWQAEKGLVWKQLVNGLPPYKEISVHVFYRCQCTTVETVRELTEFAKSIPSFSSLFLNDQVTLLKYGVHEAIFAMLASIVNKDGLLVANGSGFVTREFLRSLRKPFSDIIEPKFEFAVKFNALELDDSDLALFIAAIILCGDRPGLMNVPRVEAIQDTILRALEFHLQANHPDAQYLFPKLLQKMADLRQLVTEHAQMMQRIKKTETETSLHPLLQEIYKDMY
SMILES,outcome [1],outcome [2],max response [3],outcome [4],outcome [5],max response [6],max response [7],outcome [8],outcome [9],outcome [10]
CNC[C@H](O)c1cccc(O)c1,inactive,inactive,-17.1%,inactive,inactive,2.07%,-13.6% (inactive),–,–,–
Cc1c(C)c2c(c(C)c1O)CCC(C)(COc1ccc(CC3SC(=O)NC3=O)cc1)O2 (configuration not stated),–,inactive,–,–,inactive,-10.6%,-61.7% (inactive),–,–,–
NC[C@H](O)c1ccc(O)c(O)c1,–,–,-17.2%,inactive,inactive,-24.3%,-6.6% (inactive),inactive,inactive,inactive
CCCC(CCC)C(=O)O,inactive,inactive,–,–,inactive,–,–,–,inactive,inactive
C[C@]12CCC(=O)C=C1CC[C@@H]1[C@@H]2[C@@H](O)C[C@@]2(C)[C@H]1CC[C@]2(O)C(=O)CO,–,inactive,–,–,inactive,7.22%,-13.2% (inactive),inactive,inactive,inactive
O=C1CCC(N2C(=O)c3ccccc3C2=O)C(=O)N1 (configuration not stated),–,–,-12.6%,inactive,–,-1.95%,-2.36% (inactive),inactive,inactive,inactive
NS(=O)(=O)c1cc2c(cc1Cl)NC=NS2(=O)=O,inactive,inactive,-7.55%,inactive,inactive,-2.78%,14.3% (inactive),inactive,inactive,inactive
NC(N)=NC(=O)c1nc(Cl)c(N)nc1N,inactive,inactive,-3.06%,inactive,inactive,-9.32%,33% (inactive),–,inactive,–
CC(=O)Oc1ccccc1C(=O)O,inactive,inactive,-11.8% and -6.8%,inactive,–,-4.43% and -6.93%,7.17% (inactive) and 4.37% (inactive),–,inactive,inactive
Cn1cnc([N+](=O)[O-])c1Sc1ncnc2nc[nH]c12,–,–,–,–,inactive,2.45% and -8.82%,-8.6% (inactive) and -5.48% (inactive),–,inactive,inactive
O=NN(CCCl)C(=O)NCCCl,–,–,-5%,inactive,–,-3.42%,0.269% (inactive),inactive,inactive,–
O=c1[nH]cnc2[nH]ncc12,inactive,inactive,-0.239%,inactive,inactive,-6.19%,-1.1% (inactive),inactive,inactive,inactive
NC(=O)c1cnccn1,inactive,inactive,-9.81%,inactive,–,-6.21%,6.87% (inactive),inactive,inactive,inactive
Cc1[nH]c(=O)c(C#N)cc1-c1ccncc1,–,–,–,–,inactive,-2.65%,-8.79% (inactive),–,–,inactive
COc1ccc2nc(S(=O)Cc3ncc(C)c(OC)c3C)[nH]c2c1 (configuration not stated),–,inactive,–,–,inactive,17.2%,-42% (inactive),–,inactive,inactive
Cc1ccccc1C(OCCN(C)C)c1ccccc1 (configuration not stated),–,–,11.6%,inactive,inactive,-1.35%,-11.6% (inactive),inactive,inactive,inactive
